According to PubChem BioAssay (NCATS):
Inconclusive results are not listed. Calls of active or inactive are those of the source. Unless noted, the call rests on the fitted dose curve; in most records, active means well fitted curve in the direction sought with a large enough effect; inconclusive means small, poorly fitted or top-dose-only effect, or another doubt; inactive means no such curve, though single readings can be large; an effect the other way counts as inactive or inconclusive.

How the values were obtained:
[1] = NFAT Signaling Pathway (AID 444; active means well fitted curve in either direction with a large enough effect, not every such curve was filed as active;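 further: carbachol stimulus at about its EC50 of 1 µM final; on the % scale 0 is the no-effect control and ±100 the full control effect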); settings: Jurkat NFAT-bla M1, carbachol, beta-lactamase ratio, 5 h; at 17.2 µM (top of the series) unless noted
Method in brief: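 Jurkat cells with NFAT-driven β-lactamase reporter and co-expressed M1 receptor, stimulated with carbachol (final 1 uM, ~EC50), compound titration, 5 h at 37 °C. CCF4 loaded 1 h at RT; 460/530 nm ratio gave %activity and AC50.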

[2] = Stat Signaling Pathway (AID 446; active means well fitted curve in either direction with a large enough effect, not every such curve was filed as active;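 further: ME-180 cervical cancer cells given 40 pM IL-6 alongside compound; SIE-controlled beta-lactamase reporter measured as 460/530 nm FRET emission ratio; on the % scale 0 is the no-effect control and ±100 the full control effect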); settings: ME-180 SIE beta-lactamase reporter, IL-6 stimulated, 5 h; at 17.2 µM (top of the series) unless noted
Method in brief: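 Reporter line: ME-180 cervical carcinoma, SIE-beta-lactamase. Treatment: compound with 40 pM IL-6, 5 hrs, 37 C, in low-serum OPTI-MEM with 10 mM HEPES pH 7.3. Detection: 460/530 nm fluorescence.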

[3] = target: Glucocorticoid receptor (Homo sapiens) (UniProt P04150); assay: GR-GFP Redistribution (AID 450;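 active means compounds whose dose series gives a full or clear partial fitted curve of increased nuclear translocation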; further: potency means the concentration at half of the fitted maximal effect)
[4] = target: Glucocorticoid receptor (Homo sapiens) (UniProt P04150); assay: GR-EFC Redistribution (AID 451; calls by dose curve; further: potency means the concentration at half of the fitted maximal effect); settings: CHO-K1 GR-EFC translocation, beta-gal luminescence, 2 h
Method in brief: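 CHO-K1 cells expressing nuclear EA and GR-ED fragments of b-gal; compounds titrated up to 46 uM final, 2 h at 37 C. GR nuclear translocation read as complemented b-gal luminescence after 1 h RT detection.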

[5] = target: Mitogen-activated protein kinase 10 (Mus musculus) (UniProt Q61831); assay: JNK3 AlphaScreen Assay (AID 530; active means well fitted curve in either direction with a large enough effect, not every such curve was filed as active;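 further: kinase came from lysate of stimulated human HepG2 cells; signal reports phosphorylation of biotinylated GST-cJun 1-79 at Ser73 with 10 µM ATP; on the % scale 0 is the no-effect control and ±100 the full control effect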)
Method in brief: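 Pre-activated (IL-1β/TNFα) JNK3 in HepG2 lysates phosphorylates biotin-GST-cJun(1-79), 10 uM ATP; anti-phospho-cJun(Ser73) AlphaScreen read at room temperature, pH 7.6 Tris buffer. Compounds pre-incubated 15 min as titrations.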

[6] = target: 3',5'-cyclic-AMP phosphodiesterase 4B (Homo sapiens) (UniProt Q07343); assay: qHTS Assay for Inhibitors of PDE-IV (AID 607; active means well fitted activation curve with a large enough effect in the main read-out, with a control signal flat, not every such curve was filed as active; further: % of control where 0% means no effect)
Method in brief: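 Cell-based read-out of cAMP via a modified cyclic nucleotide-gated channel and membrane potential dye (535/590 nm) in HEK293 cells expressing PDE4 endogenously. Compounds tested up to 22.9 uM final; 100 uM RO 20-1724 reference.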

[7] = target: ATP-dependent 6-phosphofructokinase (Trypanosoma brucei brucei) (UniProt O15648); assay: qHTS Assay to Find Inhibitors of T. brucei phosphofructokinase: hit validation (AID 492961);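 further: luminescence reports ADP formed as PFK phosphorylates fructose-6-phosphate with ATP; on the % scale 0 is the no-effect control and ±100 the full control effect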
Method in brief: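 Inhibition of parasite PFK is measured as reduced ADP formation, quantified via luciferase after ATP depletion. Assay used 0.1 mM ATP, 0.5 mM F6P, 1.25 nM enzyme, 45 min incubation.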

[8] = target: Ubiquitin carboxyl-terminal hydrolase 1 (Homo sapiens) (UniProt O94782); assay: Inhibitors of USP1/UAF1: Pilot qHTS (AID 504865);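 further: rhodamine fluorescence freed from ubiquitin-rhodamine substrate followed over time; top concentration of the series differs between compounds; on the % scale 0 is the no-effect control and ±100 the full control effect; nearly all actives have a fitted effect of over 35% in size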
Method in brief: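 1nM USP1/UAF1 + cpd, 15 min RT; start w/ Ub-Rho 150nM final; kinetic FL 480/540 nm, 6 reads q60 s. Buffer 50mM HEPES pH 7.8, 0.5mM EDTA, 1mM TCEP, 0.01% Tween-20, 0.1 mg/ml BSA.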

[9] = target: Luciferin 4-monooxygenase (Photinus pyralis) (UniProt P08659); assay: Biochemical firefly luciferase enzyme assay for NPC (AID 624030);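 further: purified P. pyralis luciferase at 10 nM with luciferin and ATP substrate; 0% = DMSO and -100% = full luciferase inhibition by PTC124 control; nearly all actives have a fitted effect of over 70% in size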
Method in brief: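 Purified P. pyralis luciferase at 10 nM in 50 mM Tris Acetate (final), luminescence read within 5 minutes of enzyme addition to compounds. Activity normalised to PTC124 versus DMSO; concentration-response curves classed by r2, magnitude and activity.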

[10] = S16 Schwann cell viability assay (CellTiter-Glo assay) (AID 624031);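 further: native untransfected S16 rat Schwann cells; cellular ATP luminescence as a viability measure; plate controls were DMSO-treated cells for no effect and cell-free wells for full effect; nearly all actives have a fitted effect of over 70% in size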
Method in brief: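 Parental S16 cells, 24 h compound, 37 °C. ATP-luminescence viability; DMSO = 0% activity, empty wells as reference; curves classified by fit quality and efficacy.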

[11] = S16 Schwann cell PMP22 intronic element firefly luciferase assay (AID 624032);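 further: plate controls were DMSO for no effect and PTC124 positive control mean for full effect; nearly all actives have a fitted effect of over 30% in size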
Method in brief: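 Rat S16 Schwann cells stably carrying firefly luciferase driven by a PMP22 intronic element, in 10% FBS, treated 24 h at 37 C. ONE-Glo luminescence normalized to PTC124 control and DMSO (0%); curves classed by r2, magnitude and activity.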

[12] = qHTS profiling for inhibitors of Plasmodium falciparum proliferation (AID 504749);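 further: 0% = DMSO vehicle and full inhibition = artemisinin control; nearly all actives have a fitted effect of over 60% in size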; settings: P. falciparum in erythrocytes, SYBR Green DNA, 72 h, at 12.8 µM (top of the series)
Method in brief: (§1)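 P. falciparum-infected erythrocytes (0.3% parasitemia, 2.5% hematocrit) incubated with compound 72 h at 37 C, 5% CO2. Parasite DNA detected by SYBR Green after lysis, overnight at room temperature; normalised to 0.29 uM artemisinin and DMSO.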

3D7 = assay: as above; settings: P. falciparum in erythrocytes, SYBR Green DNA, 72 h; series mostly up to 28.7 µM
Method in brief: as §1

7G8 = assay: as above; settings: P. falciparum in erythrocytes, SYBR Green DNA, 72 h; series mostly up to 28.7 µM
Method in brief: as §1

AA1029 = assay: as above; settings: P. falciparum in erythrocytes, SYBR Green DNA, 72 h; series mostly up to 28.7 µM
Method in brief: as §1

AS120 = assay: as above; settings: P. falciparum in erythrocytes, SYBR Green DNA, 72 h; series mostly up to 28.7 µM
Method in brief: as §1

ATS189 = assay: as above; settings: P. falciparum in erythrocytes, SYBR Green DNA, 72 h; series mostly up to 28.7 µM
Method in brief: as §1

ATS95 = assay: as above; settings: P. falciparum in erythrocytes, SYBR Green DNA, 72 h; series mostly up to 28.7 µM
Method in brief: as §1

C2A = assay: as above; settings: P. falciparum in erythrocytes, SYBR Green DNA, 72 h; series mostly up to 28.7 µM
Method in brief: as §1

CP185 = assay: as above; settings: P. falciparum in erythrocytes, SYBR Green DNA, 72 h; series mostly up to 28.7 µM
Method in brief: as §1

CP191 = assay: as above; settings: P. falciparum in erythrocytes, SYBR Green DNA, 72 h; series mostly up to 28.7 µM
Method in brief: as §1

CP192 = assay: as above; settings: P. falciparum in erythrocytes, SYBR Green DNA, 72 h; series mostly up to 28.7 µM
Method in brief: as §1

CP194 = assay: as above; settings: P. falciparum in erythrocytes, SYBR Green DNA, 72 h; series mostly up to 28.7 µM
Method in brief: as §1

CP201 = assay: as above; settings: P. falciparum in erythrocytes, SYBR Green DNA, 72 h; series mostly up to 28.7 µM
Method in brief: as §1

CP203 = assay: as above; settings: P. falciparum in erythrocytes, SYBR Green DNA, 72 h; series mostly up to 28.7 µM
Method in brief: as §1

CP211 = assay: as above; settings: P. falciparum in erythrocytes, SYBR Green DNA, 72 h; series mostly up to 28.7 µM
Method in brief: as §1

CP215 = assay: as above; settings: P. falciparum in erythrocytes, SYBR Green DNA, 72 h; series mostly up to 28.7 µM
Method in brief: as §1

CP217 = assay: as above; settings: P. falciparum in erythrocytes, SYBR Green DNA, 72 h; series mostly up to 28.7 µM
Method in brief: as §1

CP237 = assay: as above; settings: P. falciparum in erythrocytes, SYBR Green DNA, 72 h; series mostly up to 28.7 µM
Method in brief: as §1

CP238 = assay: as above; settings: P. falciparum in erythrocytes, SYBR Green DNA, 72 h; series mostly up to 28.7 µM
Method in brief: as §1

CP247 = assay: as above; settings: P. falciparum in erythrocytes, SYBR Green DNA, 72 h; series mostly up to 28.7 µM
Method in brief: as §1

CP250 = assay: as above; settings: P. falciparum in erythrocytes, SYBR Green DNA, 72 h; series mostly up to 28.7 µM
Method in brief: as §1

CP252 = assay: as above; settings: P. falciparum in erythrocytes, SYBR Green DNA, 72 h; series mostly up to 28.7 µM
Method in brief: as §1

CP256 = assay: as above; settings: P. falciparum in erythrocytes, SYBR Green DNA, 72 h; series mostly up to 28.7 µM
Method in brief: as §1

Sequence of Glucocorticoid receptor (Homo sapiens) (P04150 whole entry, looked up, the tested form may be a part): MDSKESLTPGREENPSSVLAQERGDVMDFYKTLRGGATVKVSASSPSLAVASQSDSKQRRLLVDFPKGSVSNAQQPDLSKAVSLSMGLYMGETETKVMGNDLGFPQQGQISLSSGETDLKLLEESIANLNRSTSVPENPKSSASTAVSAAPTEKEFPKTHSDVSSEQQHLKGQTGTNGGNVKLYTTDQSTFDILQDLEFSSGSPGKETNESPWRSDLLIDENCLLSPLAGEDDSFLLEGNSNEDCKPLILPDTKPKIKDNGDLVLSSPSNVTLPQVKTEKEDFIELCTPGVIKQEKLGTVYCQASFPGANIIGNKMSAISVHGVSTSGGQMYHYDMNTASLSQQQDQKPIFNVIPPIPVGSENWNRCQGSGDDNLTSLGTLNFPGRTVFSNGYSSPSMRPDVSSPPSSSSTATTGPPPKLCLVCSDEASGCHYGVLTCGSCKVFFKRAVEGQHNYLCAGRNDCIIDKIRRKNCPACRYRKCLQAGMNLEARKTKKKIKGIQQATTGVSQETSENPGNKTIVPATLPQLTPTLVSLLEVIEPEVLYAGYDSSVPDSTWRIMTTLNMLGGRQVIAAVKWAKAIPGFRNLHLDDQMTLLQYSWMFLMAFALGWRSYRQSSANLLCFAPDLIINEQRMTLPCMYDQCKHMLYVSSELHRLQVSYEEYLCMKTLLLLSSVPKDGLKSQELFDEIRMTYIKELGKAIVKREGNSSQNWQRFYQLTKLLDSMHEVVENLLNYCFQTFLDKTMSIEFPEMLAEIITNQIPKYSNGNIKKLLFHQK
Sequence of Ubiquitin carboxyl-terminal hydrolase 1 (Homo sapiens) (O94782 whole entry, looked up): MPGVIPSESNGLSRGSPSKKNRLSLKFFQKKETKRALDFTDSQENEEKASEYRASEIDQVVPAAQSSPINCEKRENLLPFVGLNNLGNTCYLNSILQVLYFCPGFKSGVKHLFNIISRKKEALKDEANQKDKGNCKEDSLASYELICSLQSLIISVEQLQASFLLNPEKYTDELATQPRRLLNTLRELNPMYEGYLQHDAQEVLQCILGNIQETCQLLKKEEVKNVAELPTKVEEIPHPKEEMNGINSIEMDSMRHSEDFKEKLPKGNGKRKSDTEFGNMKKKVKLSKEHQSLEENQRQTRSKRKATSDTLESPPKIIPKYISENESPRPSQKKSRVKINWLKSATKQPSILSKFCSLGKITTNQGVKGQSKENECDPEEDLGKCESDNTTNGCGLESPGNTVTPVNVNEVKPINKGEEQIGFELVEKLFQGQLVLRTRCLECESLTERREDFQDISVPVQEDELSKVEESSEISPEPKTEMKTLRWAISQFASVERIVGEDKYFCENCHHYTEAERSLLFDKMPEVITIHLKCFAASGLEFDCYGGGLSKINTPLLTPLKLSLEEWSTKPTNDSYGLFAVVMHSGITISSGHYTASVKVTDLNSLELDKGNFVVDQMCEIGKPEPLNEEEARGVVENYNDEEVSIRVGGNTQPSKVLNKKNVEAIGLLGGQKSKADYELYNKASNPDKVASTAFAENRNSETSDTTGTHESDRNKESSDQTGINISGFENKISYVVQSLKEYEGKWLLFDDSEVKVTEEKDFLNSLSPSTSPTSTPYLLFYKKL
Sequence of Luciferin 4-monooxygenase (Photinus pyralis) (P08659 whole entry, looked up): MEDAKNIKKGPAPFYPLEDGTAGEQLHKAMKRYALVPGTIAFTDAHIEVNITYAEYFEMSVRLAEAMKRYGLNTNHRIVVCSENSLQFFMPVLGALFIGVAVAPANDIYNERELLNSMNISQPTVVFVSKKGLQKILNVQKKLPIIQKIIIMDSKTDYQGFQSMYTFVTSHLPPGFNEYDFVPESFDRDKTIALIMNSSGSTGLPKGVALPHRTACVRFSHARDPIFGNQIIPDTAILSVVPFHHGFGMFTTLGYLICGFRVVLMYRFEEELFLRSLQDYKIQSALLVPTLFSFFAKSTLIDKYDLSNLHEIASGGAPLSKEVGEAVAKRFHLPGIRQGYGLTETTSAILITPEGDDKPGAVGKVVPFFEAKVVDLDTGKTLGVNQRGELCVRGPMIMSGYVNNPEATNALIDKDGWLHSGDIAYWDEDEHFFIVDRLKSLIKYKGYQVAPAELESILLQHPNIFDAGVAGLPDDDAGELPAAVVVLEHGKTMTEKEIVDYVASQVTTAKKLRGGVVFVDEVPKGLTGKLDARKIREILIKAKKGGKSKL
Sequence of 3',5'-cyclic-AMP phosphodiesterase 4B (Homo sapiens) (Q07343 whole entry, looked up): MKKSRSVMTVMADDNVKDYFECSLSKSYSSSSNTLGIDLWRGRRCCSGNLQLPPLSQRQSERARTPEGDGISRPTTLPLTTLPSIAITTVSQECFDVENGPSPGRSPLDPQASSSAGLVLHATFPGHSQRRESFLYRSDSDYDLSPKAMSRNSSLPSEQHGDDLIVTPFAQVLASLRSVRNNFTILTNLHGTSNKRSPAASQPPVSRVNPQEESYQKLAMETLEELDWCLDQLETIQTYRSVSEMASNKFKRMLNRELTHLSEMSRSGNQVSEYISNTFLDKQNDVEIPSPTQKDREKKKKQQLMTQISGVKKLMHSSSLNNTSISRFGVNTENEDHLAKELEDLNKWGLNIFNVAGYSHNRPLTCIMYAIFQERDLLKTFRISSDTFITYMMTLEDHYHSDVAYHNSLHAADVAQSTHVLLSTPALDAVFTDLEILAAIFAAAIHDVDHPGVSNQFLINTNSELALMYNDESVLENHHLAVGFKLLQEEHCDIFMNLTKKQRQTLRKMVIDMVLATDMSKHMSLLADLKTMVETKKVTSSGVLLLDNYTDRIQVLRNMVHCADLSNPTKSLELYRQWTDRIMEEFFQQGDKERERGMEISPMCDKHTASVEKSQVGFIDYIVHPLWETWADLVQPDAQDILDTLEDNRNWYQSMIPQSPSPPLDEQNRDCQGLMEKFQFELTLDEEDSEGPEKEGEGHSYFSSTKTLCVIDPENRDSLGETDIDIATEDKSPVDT
Sequence of ATP-dependent 6-phosphofructokinase (Trypanosoma brucei brucei) (O15648 whole entry, looked up): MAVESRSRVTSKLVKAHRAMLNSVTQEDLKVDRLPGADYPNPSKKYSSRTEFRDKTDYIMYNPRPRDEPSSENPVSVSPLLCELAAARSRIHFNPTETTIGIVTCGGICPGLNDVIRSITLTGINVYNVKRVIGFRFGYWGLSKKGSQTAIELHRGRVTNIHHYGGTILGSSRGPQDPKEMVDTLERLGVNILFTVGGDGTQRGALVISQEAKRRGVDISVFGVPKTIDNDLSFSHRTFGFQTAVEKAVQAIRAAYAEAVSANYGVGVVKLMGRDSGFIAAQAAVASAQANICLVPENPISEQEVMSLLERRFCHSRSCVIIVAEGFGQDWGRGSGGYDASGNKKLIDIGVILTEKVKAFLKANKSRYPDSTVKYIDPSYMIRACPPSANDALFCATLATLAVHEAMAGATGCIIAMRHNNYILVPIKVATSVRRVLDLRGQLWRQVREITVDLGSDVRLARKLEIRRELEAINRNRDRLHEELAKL

C[C@H](O)[C@@H]1C(=O)N2C(C(=O)O)=C(SCCN=CN)C[C@@H]12
inactive: activity change, negative = inhibition [1] -9.39% | activity, negative = inhibition [2] -2.21% | Potency [3] > 20.6 µM | Potency [4] > 20.6 µM | Potency [5] | Potency [6] | Potency [7] | Potency [8] | Potency [9] | Potency [10] | Potency [11] | activity, negative = inhibition ([12]; parasite line A) 7.64% | activity, negative = inhibition ([12]; parasite line B) 5.5% | Potency (3D7) | Potency (7G8) | Potency (AA1029) | Potency (AS120) | Potency (ATS189) | Potency (ATS95) | Potency (C2A) | Potency (CP185) | Potency (CP191) | Potency (CP192) | Potency (CP194) | Potency (CP201) | Potency (CP203) | Potency (CP211) | Potency (CP215) | Potency (CP217) | Potency (CP237) | Potency (CP238) | Potency (CP247) | Potency (CP250) | Potency (CP252) | Potency (CP256)
